# A selection: hits, their analogues and other compounds. The true share with any hit is near 20%.
# Shiga inhibitor: A qHTS for Small Molecule Inhibitors of Shiga Toxin; AID 2315, 2010; hit rate 9.2% among 290,000; inhibition, % at 38.7 µM; Vero cells, Shiga toxin protein synthesis inhibition reporter; in the data active means inhibition mostly above about 28%, no sharp cut-off; inactive means mostly below about 43%; further: 0% is about no effect
# Cycloheximide cs: Cycloheximide Counterscreen for Small Molecule Inhibitors of Shiga Toxin. cell reporter, cycloheximide protein synthesis inhibition counterscreen. max response, %. hit rate 12% among 300,000. AID 2314, 2010; in the data active means max response mostly above about 13%, no sharp cut-off; inactive means mostly below about 14%; further: read at 38.3 µM for the half of the compounds with a filed dose; 0% is about no effect
# Pf growth 96h: Primary qHTS for delayed death inhibitors of the malarial parasite plastid, 96 hour incubation | hit rate 6.9% among 320,000 | AID 504834, 2011 | P. falciparum luciferase reporter growth, 96 h | Potency, µM (doses to about 28.7 µM), inactives show at the highest dose activity change, negative = inhibition, most hits filed as inhibitors; further: potency means the concentration at half of the fitted maximal effect; on the % scale 0 is the no-effect control and ±100 the full control effect
#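 Compounds incubated with erythrocytes infected by luciferase-expressing P. falciparum (2% hematocrit, 0.05% parasitemia final) for 96 hours, 37 C in 5% CO2. Growth inhibition scored as decreased luciferase luminescence.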
# Pf growth 48h: Primary qHTS for delayed death inhibitors of the malarial parasite plastid, 48 hour incubation; P. falciparum luciferase growth in erythrocytes, 48 h; Potency, µM (highest dose often 28.7 µM), without a hit: top-dose activity change, negative = inhibition, usual class: inhibitors; hit rate 5.9% among 310,000; AID 504832, 2011; further: potency means the concentration at half of the fitted maximal effect; on the % scale 0 is the no-effect control and ±100 the full control effect
#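 Parasite viability was followed by luminescence of a genomically integrated firefly luciferase. Cultures held 0.1% parasitemia at 2% hematocrit (final), incubated under 5% CO2 at 37 C.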
# HCMV antiviral: qHTS Assay for inhibitors of the human cytomegalovirus (HCMV); hit rate 4.5% among 410,000; HFF cells, HCMV-luciferase reporter, 72 h; hits give low values; activity change, negative = inhibition, % at 57.5 µM; in the data active means activity change below about -60%; inconclusive means no clear call, values can overlap the other calls; inactive means above about -39%; further: on the % scale 0 is the no-effect control and ±100 the full control effect
#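 Two compound doses tested in HFFs infected with HCMV-luciferase, MOI 1 PFU/cell, 72 h at 37C. Lysate luminescence read with OneGlo; data normalized against buffer-only and 10uM Salinomycin inhibitor controls.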
# An asterisk follows results filed as active; i = inactive; ? = inconclusive; · = no result given; + = active, no number; [ ] = another dose, or the depositor's remark. Unless noted, the call rests on the fitted dose curve; in most records, active means well fitted inhibition curve with a large enough effect; inconclusive means small, poorly fitted or top-dose-only effect, or another doubt; inactive means no such curve, though single readings can be large or run the other way.
SMILES,Shiga inhibitor,Cycloheximide cs,Pf growth 96h,Pf growth 48h,HCMV antiviral
CC(=O)Nc1ccc(C(=O)OCc2ccc(Cl)cc2)cc1,28,-3,?,15%,44
COc1cc(C(=O)Nc2nc3ccc(S(C)(=O)=O)cc3s2)cc(OC)c1C,4,7,7.4µM*,?,?
CCOc1ccccc1NC(=O)C(CC)n1c(C(=O)OC)cc2occc21 (centres undefined),·,·,·,·,3
Cc1ccc(NC(=O)OCc2cccs2)cc1,81*,22*,263%,201%,·
CCOC(=O)CNC(=O)c1ccc(Br)s1,1,2,38%,-6%,0
CCCNC(=O)NC(=O)c1cnccc1C(F)(F)F,-4,0,11%,24%,25
CCNS(=O)(=O)c1ccc2nc(NC(=O)c3cccnc3)sc2c1,84*,33*,·,1%,21
CN(C)CCCN(C(=O)c1cc2cc([N+](=O)[O-])ccc2s1)c1nc2cc3c(cc2s1)OCCO3,·,·,?,?,-98*
CCOC(=O)c1[nH]ncc1CN1CCN(Cc2ccccc2)C(CCO)C1 (centres undefined),2,-3,i,20%,-15
O=C(NN=C1CCCC1)c1[nH]c2ccc(Cl)cc2c1-c1ccccc1,0,-5,13µM*,?,-92*
Cc1ccc(NC(=O)C(SCC(=O)O)c2ccccc2)cc1C (centres undefined),13,-2,25%,-6%,6
CCn1c(C)nc2cc(C(=O)OCCC(F)(F)F)ccc21,86*,29*,-2%,29%,21
Cc1ccc(NC(=O)C2CCCN(C(=O)c3ccc(Cl)cc3)C2)cc1S(=O)(=O)N1CCOCC1 (centres undefined),-5,-2,7.4µM*,?,-72*
CC(C)(C)OC(=O)N[C@@H](Cc1c[nH]c2ccccc12)C(=O)O,25,-5,·,·,·
COc1ccc(CCC(=O)Nc2nc3ccccc3[nH]2)cc1OC,-3,-4,-9%,·,-12
CCOC(=O)c1ccc(S(=O)(=O)NNC(=O)COc2ccc(C)cc2)cc1,-2,-3,-2%,-7%,106
CCOC(=O)C1CCN(C(=O)c2cc3cc4ccc(OC)cc4nc3o2)CC1,15,-8,?,83%,62
COc1cc(/C=N/NC(N)=S)ccc1OCc1ccc(C)cc1,66*,30*,?,?,?
O=S(=O)(c1ccc2c(c1)OCCO2)N1CCN(c2nc(-c3cccnc3)nc3ccccc23)CC1,-19,-4,?,?,·
CCNc1nnc(-c2ccc(C)cc2)o1,107*,42*,10%,98%,65
O=C(CN1C(=O)/C(=C/c2cccc(Br)c2)SC1=S)NCCCN1CCOCC1,16,8,61%,20%,-18
Cc1ccccc1CC1(CO)CCCN(C(=O)c2ccc(F)cc2)C1 (centres undefined),-13,1,?,-12%,34
O=C(COC(=O)c1ccc(NC(=O)C2CC=CCC2C(=O)O)cc1)c1ccccc1 (centres undefined),75*,36*,-23%,18%,-17
Nc1ccn([C@@H]2O[C@H](CNCc3cc(Cl)ccc3OCc3ccc(Cl)cc3)[C@@H](O)[C@H]2O)c(=O)n1,·,·,·,·,-21
CSc1nc(-c2ccc(N(C)C)cc2)c(C#N)c(=O)n1C,42*,25*,1%,45%,21
SMILES,Shiga inhibitor,Cycloheximide cs,Pf growth 96h,Pf growth 48h,HCMV antiviral
COc1ccc(CNC(=O)C2CCN(c3nnc(-n4c(C)ccc4C)s3)CC2)c(OC)c1,·,·,·,·,27
CC(=O)c1c(CC(=O)O)[nH]n(-c2nc3ccccc3s2)c1=O,24,21,4%,·,115
CC(=O)n1cc([C@H]2C=C(C(=O)N3CCOCC3)O[C@@H](OCCCCO)C2)c2ccccc21,·,·,·,·,-11
CCOc1ccc(N(CC(=O)Nc2ccc(C)cc2)S(=O)(=O)c2c(C)noc2C)cc1,-8,-5,-10%,·,-34
O=C(Cn1cnc2ccccc2c1=O)Nc1ccccc1N1CCOCC1,-11,-2,1%,-1%,-19
CCCOc1ccc(C(=O)N2CCN(c3ccc(NC(=O)CC)cc3Cl)CC2)cc1,-9,4,-4%,6.6µM*,4
COc1ccc(CNC(=S)N/N=C(/C)c2ccccc2)cc1,84*,49*,-18%,42%,-2
O=[N+]([O-])c1ccc2nc(N3CCCC3)sc2c1,68*,29*,173%,14%[0.00184 µM],62
Cn1cc(SCC(=O)Nc2nc3ccccc3s2)c2ccccc21,24,29*,23%,-2%,72
CC1CCCN(Cc2c(O)ccc3c4c(c(=O)oc23)CCCC4)C1 (centres undefined),4,-1,1.5µM*,1.3µM*,-33
CC1CCc2c(sc(NC(=O)C3c4ccccc4Oc4ccccc43)c2C(N)=O)C1 (centres undefined),-7,-2,6.6µM*,?,-11
Fc1ccc(-c2cc3nc(-c4ccccc4)cc(N4CCN(CCN5CCOCC5)CC4)n3n2)cc1,-1,1,-2%,1µM*,-71*
O=C(Nc1ccc(-c2csc(Nc3cccc(C(F)(F)F)c3)n2)cc1)c1cc([N+](=O)[O-])cc(C(F)(F)F)c1,-4,-10,0.47µM*,0.83µM*,-78*
Fc1cccc(COc2ccccc2CNc2ccccc2)c1,18,-2,-23%,-18%,-10
O=C(OCc1csc(Nc2ccccc2)n1)c1ccc(Cl)cc1,-4,-1,76%,14%,-24
CC1(c2ccccc2)CC(C)(C)N(C(=O)c2ccccc2Cl)c2ccccc21 (centres undefined),·,·,·,·,28
CCN(CC)C(=O)c1c(-c2ccccc2)c(-c2ccccc2)nn(CC)c1=O,·,·,·,·,7
COC(=O)c1cn(NC(=O)c2ccc(OC)c(OC)c2)c(=O)c2ccccc12,14,-1,13µM*,?,14
CCOc1ccc(NC(=O)CN2C(=O)CSc3ccc(S(=O)(=O)N4CCCC4)cc32)cc1,13,0,?,-9%,+
CCN(c1ccccc1)S(=O)(=O)c1ccc(C(=O)Nc2nnc(-c3ccco3)o2)cc1,-7,-5,?,?,-77*
COc1cccc(OCc2cc(C(=O)N(C)C3CCOCC3)no2)c1,19,4,-26%,29%,16
Cc1nc(-c2ccc(F)cc2)sc1CCNC(=O)C(=O)Nc1ccc2c(c1)OCCO2,·,·,·,·,16
COc1ccccc1N1CCN(C(=O)c2ccccc2Oc2ccccc2)CC1,-39,10,?,13µM*,-20
COc1cc2oc3ccccc3c(=O)c2cc1OC,18,14,-12%,20%,·
CCOP(=O)(OCC)C(Nc1ccc(OC)cc1)c1ccco1 (centres undefined),-7,-3,203%,14%,-34
Cc1sc2ncnc(OCC(=O)N3CCN(S(=O)(=O)c4ccc(Cl)cc4)CC3)c2c1C,14,10*,23%,?,-28
O=C(O)Cc1sc(NC2CCCCC2)nc1-c1ccc(Cl)cc1,42*,54*,?,-23%,35
Cc1ccc2nc(NC(=O)CSc3nncc(=O)n3N)sc2c1,18,34*,38%,79%,77
COc1cc2ccccc2cc1C(=O)N1CCCC(C(F)(F)F)C1 (centres undefined),·,·,0.47µM*,0.52µM*,-33
CCCc1c(C)nc2c(OC)cccc2c1SCC(=O)O,11,-1,2%,?,58
